One experiment deals with Albumin (Bos taurus) (UniProt P02769). As to the kind of experiment: compounds binding labelled BSA control protein – biochemical, small-molecule microarray, Alexa647 label, 635/667 nm fluorescence, artefact control for SMM control protein annotation, profiling panel (AID 1118).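 Further: score merges 667 nm emission intensity and signal-to-noise per printed compound spot.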 To be noted: BSA-A647 binding, fluorescence 635 nm, higher = more signal.
Experiment [1] is described as follows: probe aXIP binding to arrayed compounds – biochemical, NeuroSMM set, 635/667 nm fluorescence, primary screen (AID 1119).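 Further: probe is the protein aXip251-270 applied at 1 µg/mL to compound-printed slides; binding of probe to printed compounds measured as 667 nm fluorescence plus signal to noise.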 As to conditions: small-molecule microarray, higher = more signal, called active from +8 up or from −8 down.
The nature of experiment [2]: probe aNOTCH3 binding on compound microarray – biochemical, small-molecule microarray, 635/667 nm fluorescence, primary screen (AID 1120).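 Further: probe is a biotin-tagged antibody raised against NOTCH3 rather than NOTCH3 protein; score merges spot fluorescence near 667 nm with spot signal to noise.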 To be noted: higher = more signal.
The nature of experiment [3]: probe aNOTCH2 binding on compound microarray – biochemical, small-molecule microarray, 635/667 nm fluorescence, primary screen (AID 1121).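 Further: score merges feature fluorescence read at 667 nm with its signal to noise.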 To be noted: higher = more signal.
For experiment [4], the target named is Carbonic anhydrase 2 (Homo sapiens) (UniProt P00918). As to the kind of experiment: compounds binding carbonic anhydrase 2 – biochemical, small-molecule microarray, Alexa647-labelled CAII, profiling panel (AID 1122). To be noted: CAII-A647 binding fluorescence, higher = more signal.
A short description of experiment [5]: COS7 lysate on small-molecule microarray, probe aHis, 635 nm (AID 1123).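 Further: z-score combines 667nm fluorescence intensity with signal-to-noise per printed compound spot.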 To be noted: COS7 cell lysate, fluorescence, higher = more signal.
A short description of experiment [6]: probe aLAP1 signal on lysate-treated microarray – cell lysate, small-molecule microarray, COS7 lysate, primary screen (AID 1124).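 Further: lysate comes from COS7 cells expressing LAP1 and is applied at 0.3 µg/mL; score merges spot fluorescence near 667 nm with signal-to-noise over triplicate slides.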 As to conditions: probe aLAP1, fluorescence, higher = more signal.
The next experiment has as its system Sam68 (KHDRBS1). As to the kind of experiment: compounds binding KHDRBS1 protein – biochemical, small-molecule microarray, 635 nm fluorescence, primary screen (AID 1125).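 Further: score merges 667 nm channel intensity with signal to noise over triplicate slides.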 As to conditions: higher = more signal.
Experiment [7] deals with Chordin-like protein 2 (CHRDL2). As to the kind of experiment: compounds binding chordin-like 2 – biochemical, small-molecule microarray, 635 nm fluorescence, primary screen (AID 1126).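 Further: printed compound slides probed with Chrdl2 protein at 4 µg/mL for 1 h at 4 C; score merges 667 nm emission intensity with signal to noise over three replicate slides.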 To be noted: fluorescence 635 nm, higher = more signal.
Experiment [8] concerns the target Concanavalin-A (Canavalia ensiformis) (UniProt P02866). As to the kind of experiment: compounds binding concanavalin A lectin – biochemical, small-molecule microarray, Alexa647 label, 635 nm, artefact control for SMM control protein annotation, primary screen (AID 1127).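 Further: z combines 667 nm emission intensity with signal-to-noise across three replicate slides.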 As to conditions: ConA-A647 binding fluorescence, higher = more signal.
The nature of experiment [9]: compounds binding Alexa647 anti-His antibody – biochemical, small-molecule microarray, 635 nm fluorescence, artefact control for SMM control protein annotation, primary screen (AID 1128).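 Further: score merges feature fluorescence with signal-to-noise for each printed compound spot.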 As to conditions: higher = more signal.
The test system of experiment [10] is Human papillomavirus type 1a E7 protein (residues 1-88). As to the kind of experiment: HPV1a E7 small-molecule binders, primary screen, biochemical, small-molecule microarray, residues 1-88, 635 nm (AID 1129). As to conditions: small-molecule microarray binding, fluorescence 635 nm; higher = more signal.
The target in experiment [11] is Focal adhesion kinase 1 (Homo sapiens) (UniProt Q05397). As to the kind of experiment: PTK2 protein binding on printed compound slides – biochemical, small-molecule microarray, 635/667 nm fluorescence, BSA, DTT, primary screen (AID 1130).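 Further: composite of spot emission at 667 nm and signal to noise over triplicate slides.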 As to conditions: 635 nm fluorescence, higher = more signal.
Sequence of Focal adhesion kinase 1 (Homo sapiens) (Q05397 whole entry, looked up): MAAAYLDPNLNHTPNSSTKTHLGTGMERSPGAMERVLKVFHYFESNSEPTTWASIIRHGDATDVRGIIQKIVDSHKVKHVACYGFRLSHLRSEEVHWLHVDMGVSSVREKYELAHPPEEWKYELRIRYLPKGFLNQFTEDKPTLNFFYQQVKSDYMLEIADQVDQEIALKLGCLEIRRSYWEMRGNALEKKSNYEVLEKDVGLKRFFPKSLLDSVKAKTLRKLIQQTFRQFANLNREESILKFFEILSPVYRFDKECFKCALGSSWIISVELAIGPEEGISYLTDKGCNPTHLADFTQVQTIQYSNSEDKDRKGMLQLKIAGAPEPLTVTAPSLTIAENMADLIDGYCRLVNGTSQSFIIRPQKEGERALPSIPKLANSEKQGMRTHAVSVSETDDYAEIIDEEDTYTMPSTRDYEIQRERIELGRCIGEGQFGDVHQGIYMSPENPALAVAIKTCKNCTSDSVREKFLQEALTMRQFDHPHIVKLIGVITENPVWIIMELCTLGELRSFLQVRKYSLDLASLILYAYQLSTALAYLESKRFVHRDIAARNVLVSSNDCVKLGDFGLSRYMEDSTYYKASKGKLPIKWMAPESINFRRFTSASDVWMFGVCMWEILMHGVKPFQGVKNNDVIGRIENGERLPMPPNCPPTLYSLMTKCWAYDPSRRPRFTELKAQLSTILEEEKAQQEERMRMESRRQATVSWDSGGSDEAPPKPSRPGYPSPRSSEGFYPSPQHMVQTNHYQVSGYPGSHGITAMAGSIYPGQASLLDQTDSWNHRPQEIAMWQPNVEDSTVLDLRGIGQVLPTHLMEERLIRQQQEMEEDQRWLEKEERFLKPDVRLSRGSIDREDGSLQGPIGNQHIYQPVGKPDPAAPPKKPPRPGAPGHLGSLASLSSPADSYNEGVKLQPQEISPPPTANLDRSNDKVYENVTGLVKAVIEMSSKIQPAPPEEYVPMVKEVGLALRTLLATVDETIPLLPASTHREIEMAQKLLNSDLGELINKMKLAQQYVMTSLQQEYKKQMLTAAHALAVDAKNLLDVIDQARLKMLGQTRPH
Experiment [12] deals with Fibrinogen (Alexa647-labelled). As to the kind of experiment: Alexa647-fibrinogen binding to printed small molecules – biochemical, small-molecule microarray, 635/667 nm fluorescence, artefact control for SMM control-protein annotation, profiling panel (AID 1131).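 Further: z-score merges 667 nm fluorescence with per-spot signal-to-noise over triplicate slides.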 To be noted: fibrinogen-A647 binding fluorescence, higher = more signal.
Experiment [13] deals with Follistatin (Homo sapiens) (UniProt P19883). As to the kind of experiment: FST protein binding to printed compounds – biochemical, small-molecule microarray, 635/667 nm fluorescence, primary screen (AID 1132). To be noted: 635 nm fluorescence, higher = more signal.
Sequence of Follistatin (Homo sapiens) (P19883 whole entry, looked up): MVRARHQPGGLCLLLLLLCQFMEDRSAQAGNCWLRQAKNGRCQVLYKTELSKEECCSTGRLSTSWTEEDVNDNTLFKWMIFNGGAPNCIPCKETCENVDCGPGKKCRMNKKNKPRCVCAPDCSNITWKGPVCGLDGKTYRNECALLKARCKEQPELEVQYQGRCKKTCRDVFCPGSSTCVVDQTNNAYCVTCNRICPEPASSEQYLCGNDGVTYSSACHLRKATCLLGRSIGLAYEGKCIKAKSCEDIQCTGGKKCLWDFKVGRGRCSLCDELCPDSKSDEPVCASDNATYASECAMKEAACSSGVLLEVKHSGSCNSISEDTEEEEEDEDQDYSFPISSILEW
Experiment [14] has as its target Fibroblast growth factor 2 (Homo sapiens) (UniProt P09038). As to the kind of experiment: basic fibroblast growth factor binding to printed compounds – biochemical, small-molecule microarray, 635/667 nm fluorescence, primary screen (AID 1133). As to conditions: FGF2, fluorescence 635/667, higher = more signal.
The nature of experiment [15]: JC-1 mitochondrial potential readout, lung cancer cells – cell-based, A549, JC-1 fluorescence, basal, 24 h, 100 nL, profiling panel (AID 1138).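 Further: A549 lung adenocarcinoma cells under basal conditions with no added stimulus; test concentration not given here.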 As to conditions: higher = more signal.
Another experiment has as its system Lefty1. As to the kind of experiment: Lefty1 protein binding to printed compounds – biochemical, small-molecule microarray, 635/667 nm fluorescence, primary screen (AID 1139). As to conditions: fluorescence 635/667, higher = more signal.
For experiment [16], the system named is wheat germ agglutinin (Triticum aestivum), Alexa647-labelled. As to the kind of experiment: Alexa647-WGA lectin binding to printed small molecules – biochemical, small-molecule microarray, 635/667 nm fluorescence, artefact control for SMM control-protein annotation, profiling panel (AID 1140).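 Further: score merges 667 nm feature emission with signal to noise over triplicate slides.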 As to conditions: WGA-A647 binding, 635 nm fluorescence, higher = more signal.

Experiment [17] has as its target Luciferin 4-monooxygenase (Photinus pyralis) (UniProt P08659). As to the kind of experiment: inhibition of purified Photinus pyralis luciferase – biochemical, luminescence, purified enzyme, 2006 set, primary screen (AID 1141).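 Further: cell-free assay with purified firefly luciferase at 100 ng per well in PBS; test concentration not given here.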 To be noted: purified firefly luciferase, SteadyGlo luminescence, 30 min; higher = more signal, called active from +8 up or from −8 down.

Each structure is given as a SMILES string. The source made the active and inactive calls.

Sequence of Fibroblast growth factor 2 (Homo sapiens) (P09038 whole entry, looked up): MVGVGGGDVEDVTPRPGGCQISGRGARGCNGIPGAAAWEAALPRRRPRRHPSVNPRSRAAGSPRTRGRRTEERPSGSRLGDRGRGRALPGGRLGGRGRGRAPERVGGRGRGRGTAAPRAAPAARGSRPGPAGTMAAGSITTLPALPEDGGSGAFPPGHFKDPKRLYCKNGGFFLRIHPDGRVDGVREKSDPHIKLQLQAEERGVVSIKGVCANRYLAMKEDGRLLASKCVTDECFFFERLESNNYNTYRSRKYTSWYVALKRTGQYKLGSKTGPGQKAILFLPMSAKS
Sequence of Albumin (Bos taurus) (P02769 whole entry, looked up): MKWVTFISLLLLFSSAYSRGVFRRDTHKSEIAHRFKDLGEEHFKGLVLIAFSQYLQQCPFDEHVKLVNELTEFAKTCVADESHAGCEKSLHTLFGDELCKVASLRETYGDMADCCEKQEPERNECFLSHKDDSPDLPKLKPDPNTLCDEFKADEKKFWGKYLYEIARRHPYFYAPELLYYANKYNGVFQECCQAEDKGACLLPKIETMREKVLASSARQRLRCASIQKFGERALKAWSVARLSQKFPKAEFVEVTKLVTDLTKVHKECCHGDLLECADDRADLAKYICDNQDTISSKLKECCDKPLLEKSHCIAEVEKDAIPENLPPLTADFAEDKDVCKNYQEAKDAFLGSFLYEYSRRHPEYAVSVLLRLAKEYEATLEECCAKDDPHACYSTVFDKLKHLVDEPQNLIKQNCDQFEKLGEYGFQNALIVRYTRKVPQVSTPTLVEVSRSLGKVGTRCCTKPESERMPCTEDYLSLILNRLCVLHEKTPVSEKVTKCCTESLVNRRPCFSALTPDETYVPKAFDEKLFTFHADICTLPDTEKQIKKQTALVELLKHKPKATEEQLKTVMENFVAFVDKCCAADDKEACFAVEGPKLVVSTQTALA
Sequence of Luciferin 4-monooxygenase (Photinus pyralis) (P08659 whole entry, looked up): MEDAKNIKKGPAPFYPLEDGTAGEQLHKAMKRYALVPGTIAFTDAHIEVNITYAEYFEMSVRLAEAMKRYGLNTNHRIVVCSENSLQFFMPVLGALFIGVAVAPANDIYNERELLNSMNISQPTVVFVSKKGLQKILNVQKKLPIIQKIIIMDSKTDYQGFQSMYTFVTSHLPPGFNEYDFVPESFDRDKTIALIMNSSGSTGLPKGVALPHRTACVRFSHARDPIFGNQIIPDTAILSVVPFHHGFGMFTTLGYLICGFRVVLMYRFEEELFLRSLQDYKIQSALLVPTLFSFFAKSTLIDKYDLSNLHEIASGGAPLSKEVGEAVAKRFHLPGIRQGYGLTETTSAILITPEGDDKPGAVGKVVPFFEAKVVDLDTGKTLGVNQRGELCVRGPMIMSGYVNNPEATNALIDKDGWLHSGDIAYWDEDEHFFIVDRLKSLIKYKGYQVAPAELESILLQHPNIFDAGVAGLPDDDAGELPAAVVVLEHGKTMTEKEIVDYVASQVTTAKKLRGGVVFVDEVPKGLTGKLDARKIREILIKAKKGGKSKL
Sequence of Concanavalin-A (Canavalia ensiformis) (P02866 whole entry, looked up): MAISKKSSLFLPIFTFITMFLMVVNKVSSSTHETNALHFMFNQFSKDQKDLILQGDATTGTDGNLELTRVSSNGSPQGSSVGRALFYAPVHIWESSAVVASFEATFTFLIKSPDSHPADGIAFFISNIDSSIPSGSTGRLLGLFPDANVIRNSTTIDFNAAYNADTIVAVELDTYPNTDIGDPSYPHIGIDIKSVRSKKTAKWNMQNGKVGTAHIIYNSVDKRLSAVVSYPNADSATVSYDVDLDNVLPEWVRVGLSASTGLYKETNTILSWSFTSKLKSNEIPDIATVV

On to `COCCOC(=O)N1C(=O)[C@@]2(c3cc(C#CCC(C(=O)OC)C(=O)OC)ccc31)[C@H](c1ccccc1OCCO)N1[C@H](c3ccccc3)[C@H](c3ccccc3)OC(=O)[C@H]1[C@@H]2C(=O)NC[C@H](O)c1ccccc1`, for which the composite z-score with Albumin (Bos taurus) is -0.841; in experiment [2], 0.164; in experiment [3], 0.0568; in [4], 0.483; in [5], 1.47; in [6] it was 0.412. Also, the composite z-score came to 1.3 in the experiment on Sam68 (KHDRBS1); 0.972 in [7]; 1.16 in [8]; 1.33 in experiment [9]; 1.15 in experiment [10]; 0.9 in experiment [11]. The composite z-score in [12] is 0.749; in experiment [13], 1.37; in experiment [14], 1.83; in the experiment on Lefty1 it was 1.41; in [16], 0.339. For the same compound, the composite Z-score in experiment [1] was 0.577 (inactive). Moreover, the z-score in [15] is -0.671; in experiment [17], -0.182 (inactive).

Regarding `COc1cc(COC(C)=O)ccc1OC(C)=O`, the composite z-score is -0.0355 with Albumin (Bos taurus); 0.397 in [2]; -0.0304 in [3]; -0.171 in experiment [4]; 0.279 in experiment [5]; -0.184 in [6]. Moreover, the composite z-score in the experiment on Sam68 (KHDRBS1) is 0.624; in experiment [7], 0.558; in experiment [8] it was 0.733; in experiment [9] it was -0.0364; in experiment [10], 0.262; in [11], 0.661. Also, the composite z-score in [12] was 0.0038; in experiment [13], 0.512; in experiment [14], 0.102; with Lefty1 it was 0.45; in [16], -0.155. The composite Z-score in experiment [1] is -0.254 (inactive). The z-score in experiment [15] is 1.47; in experiment [17], -1.52 (inactive).

Consider `CNS(=O)(=O)c1ccc(C)cc1`, for which the composite z-score with Albumin (Bos taurus) is -0.189; in experiment [2] it was -0.185; in experiment [3], -0.0761; in experiment [4], -0.0894; in experiment [5], 0.284; in [6], 0.291. Besides, the composite z-score in the experiment with Sam68 (KHDRBS1) was 0.667; in [7], 1.07; in experiment [8], 0.613; in [9] it was -0.0728; in [10], 0.668; in experiment [11], -0.163. The composite z-score in [12] was -0.212; in [13], 0.884; in experiment [14], 0.917; in the experiment with Lefty1 it was 0.39; in experiment [16], 0.0044. In experiment [1], the composite Z-score was 0.348 (inactive). In addition, the z-score is 1.55 in experiment [15] and -1.2 (inactive) in [17].

`O=C1O[C@@H](c2ccccc2)[C@@H](c2ccccc2)N2[C@@H](c3ccccc3OCCO)[C@]3(C(=O)Nc4ccccc43)[C@@H](C(=O)Nc3nc4ccccc4s3)[C@H]12`: the composite z-score is 0.827 with Albumin (Bos taurus); 1.38 in experiment [2]; -0.181 in [3]; 0.619 in experiment [4]; 2.89 in experiment [5]; 0.485 in [6]. In addition, the composite z-score with Sam68 (KHDRBS1) was 1.25; in experiment [7], -0.111; in experiment [8], 1.16; in experiment [9], 0.858; in experiment [10], 1.23; in experiment [11] it was 0.467. Also, the composite z-score in [12] worked out at 0.865; in experiment [13] it was 0.778; in [14] it was 0.188; in the experiment with Lefty1 it was 1.62; in experiment [16] it was 1.17. Also, the composite Z-score in experiment [1] was 0.703 (inactive). Moreover, the z-score in [15] was -2; in experiment [17], -0.237 (inactive).

Regarding `CCCC[C@@H]1C[C@H]1[C@@H](NC(=O)c1ccccc1)c1ccc(C(=O)OC)cc1`, the composite z-score with Albumin (Bos taurus) is -0.108; in experiment [2], -0.048; in [3], 0.0203; in [4], 0.287; in experiment [5], 0.157; in [6] it was -0.156. The composite z-score was -0.316 with Sam68 (KHDRBS1); -1.26 in experiment [7]; -0.364 in experiment [8]; -0.248 in [9]; -0.429 in experiment [10]; 0.0213 in [11]. Also, the composite z-score in experiment [12] is 0.0563; in experiment [13], -0.676; in [14] it was -1.67; in the experiment on Lefty1 it was -0.684; in experiment [16], -0.113. Further, the composite Z-score in experiment [1] was 0.953 (inactive). Further, the z-score in experiment [15] was 0.348; in [17] it was -0.438 (inactive).

(Values after PubChem BioAssay.)
